Test results as given in PubChem BioAssay (EPA / NIEHS).
Values joined by “and” are separate entries in the source; they are usually repeats but may differ in a detail not shown here. Identical values can stand only once. Some compounds were tested as several samples or in several runs, with calls that do not always agree. Active and inactive are the calls of the source. How the source made its calls: active means hit-call score of the fitted dose curve at least 0.9, where 1 is the maximum; inactive means score below 0.9.

read-out: Matrix Metallopeptidase 1 (MMP1), MMP1 (gene 4312); assay: BSK_BE3C_MMP1: BioMAP Diversity Plus: BE3C Assay for Matrix Metallopeptidase 1 (MMP1) Biomarker Activity (AID 2283024); settings: primary human bronchial epithelial cells; actives raise or lower the signal
Description: BSK_BE3C is a cell-based, multiplexed-readout assay that uses bronchial epithelial cell, a human lung primary cell, with measurements taken at 24 hours after chemical dosing in a 96-well plate.BSK_BE3C_MMP1 is an assay component measured in the BSK_BE3C assay. It measures MMP-1 antibody related to regulation of gene expression using ELISA technology.Data from the assay component BSK_BE3C_MMP1 was analyzed into 1 assay endpoint. This assay endpoint, BSK_BE3C_MMP1, was analyzed with bidirectional fitting relative to DMSO as the negative control and baseline of activity. Using a type of binding reporter, gain or loss-of-signal activity can be used to understand changes in the signaling as they relate to the gene MMP1. Furthermore, this assay endpoint can be referred to as a primary readout, because this assay has produced multiple assay endpoints where this one serves a signaling function. To generalize the intended target to other relatable targets, this assay endpoint is annotated to the protease intended target family, where the subfamily is matrix metalloproteinase.
The levels of cell surface (or secreted, indicated by the prefix "s") biomarker endpoints were measured by ELISA. Overt cytotoxicity to cells in confluent adherent cultures (all systems other than the BT system) was assessed by measuring total protein levels using sulforhodamine B (SRB) staining in parallel cultures at the time of biomarker measurements, indicated as SRB endpoints. For proliferation assays for adherent cell types, individual cell types are cultured at sub-confluence and relative cell numbers quantified by SRB staining at time points optimized for each system (48 h: 3C and CASM3C systems; 72 h: BT and HDF3CGF systems; 96 h: SAg system). SRB was performed by staining cells with 0.1% SRB after fixation with 10% TCA and reading wells at 560 nm.Viability and proliferation of PBMC (T cells) was quantified by Alamar Blue reduction for the SAg and BT systems. For PBMC viability (referred to as PBMC Cytotoxicity within the assay endpoint names), cells were plated (75,000/well in a 96-well plate) and then chemical samples added for 1 h before addition of activators, SEB and TSST-1 (20 ng/mL final concentration each). Cells were incubated for 90 h. Then, Alamar Blue (20 uL/well) (Invitrogen, Cat DAL1100) was added for 6 h, and the plates were read with a fluorescence microplate reader at 546/580 nm (excitation/emission). For PBMC proliferation, cells were plated and activated as above but incubated for only 16 h prior to addition of Alamar Blue. Plates were read after 6 h.

Compound | outcome | AC50
Nc1ccc(N)c([N+](=O)[O-])c1 | inactive | –
C=CC(=O)OCC(CO)(COC(=O)C=C)COC(=O)C=C | – | 3.22 µM (active)
OCC(F)(OC(F)(F)C(F)(OC(F)(F)C(F)(F)C(F)(F)F)C(F)(F)F)C(F)(F)F (stereo not given) | inactive | 2.54 µM (active)
CCC(=O)OCC=Cc1ccccc1 | inactive | –
OCCN1CCOCC1 | inactive | –
CC=CC(=O)C1=C(C)C=CCC1(C)C | inactive | –
CCCO[Si](OCCC)(OCCC)OCCC | inactive | –
CC(C)CCCC(C)(C)O | inactive | –
O=C(c1ccc(OCCN2CCCCC2)cc1)c1c(-c2ccc(O)cc2)sc2cc(O)ccc12 | – | 32.2 µM (active)
CCCCN(CCO)CCO | inactive | –
O=C1OC2(c3ccc(O)cc3Oc3cc(O)ccc32)c2ccccc21 | inactive | –
CC1(C)[C@H](C=C(Cl)Cl)[C@H]1C(=O)OCc1cccc(Oc2ccccc2)c1 | inactive | –
O=S(=O)(O)C(F)(F)C(F)(F)OC(F)(F)C(F)(F)F | inactive | 42.9 µM (active)
COC(=O)c1ccc(C(=O)OC)cc1 | inactive | –
C=C(C)C(N)=O | inactive | –
c1ccc(Sc2ccccc2)cc1 | – | 0.016 µM (active)
CCOC(=O)C=Cc1ccccc1 | inactive | –
NC(=O)c1c(Cl)cccc1Cl | inactive | –
c1ccc(OCCOc2ccccc2)cc1 | inactive | 0.0654 µM (active)

Compound | outcome | AC50
CCOC(=O)CCCCCCCCC(=O)OCC | inactive | –
CC(=O)OCC=C(C)CCC=C(C)CCC=C(C)C | inactive | –
CCCCCCCCCC(=O)OCC | inactive | –
O=C(O)C(F)(F)OC(F)(F)C(F)(F)OC(F)(F)C(F)(F)C(F)(F)C(F)(F)F | – | 19.9 µM (active) and 21.3 µM (active)
CC(C)Cc1ccc(C(C)C(=O)O)cc1 (stereo not given) | inactive | –
CCn1cc(C(=O)O)c(=O)c2ccc(C)nc21 | inactive | –
C=C(C)C(=O)OCCC(F)(F)C(F)(F)C(F)(F)C(F)(F)C(F)(F)C(F)(F)C(F)(F)C(F)(F)F | inactive | –
C=C(F)C(=O)OC(C(F)(F)F)C(F)(F)F | inactive | –
CC(C)(CO)CO | inactive | –
CC1=CC(C)C(C=O)C(C)C1 (stereo not given) (tested in a mixture with another compound) | inactive | –
O=C(O)C(F)(F)C(F)(F)C(F)(F)C(F)(F)C(F)(F)C(F)(F)C(F)(F)C(F)F | – | 11.5 µM (active) and 35.9 µM (active)
CC/C(=C(\c1ccccc1)c1ccc(OCCN(C)C)cc1)c1ccccc1 | – | 10.1 µM (active) and 12.3 µM (active)
C=C1CC/C=C(\C)CC[C@@H]2[C@@H]1CC2(C)C | – | 20 µM (active)
CC(=O)c1ccc(C)cc1 | inactive | –
C#C[C@]1(O)CC[C@H]2[C@@H]3CCc4cc(O)ccc4[C@H]3CC[C@@]21C | inactive | –
CC(=O)CCC=C(C)CCC=C(C)C | inactive | –
CCCCCCCCCCCCS | – | 20 µM (active)
c1ccc2c(c1)-c1ccc3ccc4cccc5cc-2c1c3c45 | inactive | –
